Source: PubChem BioAssay (NCATS)
Records with an inconclusive call do not appear. Activity calls are given as the source filed them. Calls follow the shape of the dose curve; as a rule, active = well fitted activation curve with a large enough effect; inconclusive = small, poorly fitted or top-dose-only effect; inactive = no such curve, though single readings can be large or run the other way.

Target: Rap guanine nucleotide exchange factor 4 (Homo sapiens) (UniProt Q8WZA2)
Experiment: Confirmatory qHTS for agonist of cAMP-regulated guanine nucleotide exchange factor 4 (EPAC2) (AID 1645884);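 also: nucleotide exchange releases bodipy-GDP from Rap1 and this lowers its fluorescence; nearly all actives have a fitted effect of over 65% in size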
Conditions: EPAC2 GEF activity, Rap1B-BODIPY-GDP fluorescence; series mostly up to 154 µM
% is scaled to controls: 0 for no effect and ±100 for the full control effect.

Sequence of Rap guanine nucleotide exchange factor 4 (Homo sapiens) (Q8WZA2 whole entry, looked up): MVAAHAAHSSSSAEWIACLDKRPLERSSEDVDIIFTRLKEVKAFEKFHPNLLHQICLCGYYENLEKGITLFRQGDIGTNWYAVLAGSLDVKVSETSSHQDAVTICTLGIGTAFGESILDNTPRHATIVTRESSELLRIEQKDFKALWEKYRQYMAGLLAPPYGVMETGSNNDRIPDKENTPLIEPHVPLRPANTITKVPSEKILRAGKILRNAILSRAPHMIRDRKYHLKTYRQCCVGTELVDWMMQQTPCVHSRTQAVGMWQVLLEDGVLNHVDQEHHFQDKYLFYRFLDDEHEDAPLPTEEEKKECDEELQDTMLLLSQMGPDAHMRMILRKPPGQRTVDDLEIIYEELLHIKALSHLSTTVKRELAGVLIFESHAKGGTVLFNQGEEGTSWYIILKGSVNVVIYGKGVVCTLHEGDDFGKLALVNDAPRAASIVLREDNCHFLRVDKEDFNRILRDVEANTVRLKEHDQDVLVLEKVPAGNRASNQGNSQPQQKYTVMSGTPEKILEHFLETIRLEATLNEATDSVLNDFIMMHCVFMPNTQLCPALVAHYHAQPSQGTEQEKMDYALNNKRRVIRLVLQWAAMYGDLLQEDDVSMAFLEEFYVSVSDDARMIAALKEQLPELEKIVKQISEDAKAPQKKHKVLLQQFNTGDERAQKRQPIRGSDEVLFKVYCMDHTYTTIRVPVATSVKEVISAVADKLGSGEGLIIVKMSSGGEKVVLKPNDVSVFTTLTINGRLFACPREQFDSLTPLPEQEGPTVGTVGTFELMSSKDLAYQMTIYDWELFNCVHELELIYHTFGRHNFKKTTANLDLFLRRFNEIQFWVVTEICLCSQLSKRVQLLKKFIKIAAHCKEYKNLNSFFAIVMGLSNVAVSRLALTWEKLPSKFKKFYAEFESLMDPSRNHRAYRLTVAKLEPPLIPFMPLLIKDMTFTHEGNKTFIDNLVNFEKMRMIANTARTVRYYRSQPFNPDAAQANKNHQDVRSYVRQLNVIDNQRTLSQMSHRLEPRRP

Potency, inactive:
CCc1nc2c(OCc3ccc(C(=O)OC)cc3)cccn2c1N(C)C(=O)c1ccc(C)cc1
N#CCC(=O)N/N=C/c1coc2ccccc2c1=O
Cc1ccc(C)c(OC(C)C(=O)Nc2ccc(S(=O)(=O)Nc3nccs3)cc2)c1 (stereo unspecified)
CCc1nc2c(OCc3ccc(C(F)(F)F)cc3)cccn2c1N(C)C(=O)c1ccc(C)cc1
O=C(Nc1ccccc1C(=O)O)c1cccc(NC(=O)c2ccc(Br)o2)c1
CCOc1ccccc1Oc1ncnc2c1oc1ccccc12
COCCNc1nc2cc(-c3ccsc3)sc2c(=O)n1C
Cc1ccc(C)c(Cn2c(CN(C)Cc3ccccc3)nc3c2c(=O)n(C)c(=O)n3C)c1
CN(C)c1ccc(-c2[nH][nH]c(=O)c2NC(=O)c2ccccn2)cc1
Cc1ccc(Nc2c(-c3ccccn3)nc3cccc(C)n23)cc1
CC(c1ccccc1)n1cc2c(c1-c1ccccc1Br)c(=O)n(C)c(=O)n2C (stereo unspecified)
O=C(O)c1ccc(N2C(=O)CC(SC(=NCc3ccc4c(c3)OCO4)Nc3ccc(F)cc3)C2=O)cc1 (stereo unspecified)
O=C(COc1ccccc1-c1ccccc1)NCc1ccco1
CCOC(=O)Cc1cc(=O)n2[nH]c(-c3ccccc3)c(-c3ccccc3)c2n1
O=C1Cc2ccccc2C(=O)N1CCc1ccccc1
CCn1c(=O)c(C(=O)Nc2ccccc2S(N)(=O)=O)c(O)c2ccccc21
Cc1cccc(Nc2nnc(SC/C(O)=C(\C#N)c3nc4ccccc4[nH]3)s2)c1
O=C(N/N=C/c1ccc(Sc2ccccn2)o1)c1cc2ccccc2cc1O

activation, inactive:
CC(C)C(CCNC(=O)CC(Cc1ccccc1)c1ccco1)c1ccco1 (stereo unspecified) 3.03% [at 17.1 µM, percent relative to cAMP agonist control]
CCCC(=O)OC1CC(C)N(C(=O)c2ccccc2)c2ccc(C)cc21 (stereo unspecified) -2.84% [at 17.1 µM, percent relative to cAMP agonist control]
COCCCn1c(=O)/c(=C\c2ccccc2OC(C)C)s/c1=C(/C#N)C(=O)Nc1ccc(C(=O)O)cc1 8.99% [at 17.1 µM, percent relative to cAMP agonist control]
O=S(=O)(Nc1nc2ccc(Cl)cc2s1)c1cccs1 0% [at 17.1 µM, percent relative to cAMP agonist control]
CCOc1ccc(N2C(=O)C3Sc4[nH]c(=O)sc4C(/C=C/c4ccccc4)C3C2=O)cc1 (stereo unspecified) 4.64% [at 17.1 µM, percent relative to cAMP agonist control]
CCOC(=O)c1cc2c(ccn2C)n1CC(=O)N1CCN(c2cccc(C(F)(F)F)c2)CC1 0% [at 17.1 µM, percent relative to cAMP agonist control]
O=S(=O)(Nc1cc(Sc2ncn[nH]2)c(O)c2ccccc12)c1ccccc1 4.4% [at 17.1 µM, percent relative to cAMP agonist control]
COC(=O)[C@]12CCCCC=C1N(CCC1=CCCCC1)C(=O)[C@H](CC(=O)NCc1cccc(C(F)(F)F)c1)C2 0% [at 17.1 µM, percent relative to cAMP agonist control]
Cc1occc1-c1nnc(SCC(=O)c2cc3ccccc3oc2=O)o1 -0.174% [at 17.1 µM, percent relative to cAMP agonist control]
CC(C)Cc1ccc(CN2CCCC(NC(=O)c3cnc4ccccn4c3=O)C2)cc1 (stereo unspecified) 12.4% [at 17.1 µM, percent relative to cAMP agonist control]
COc1ccc(Oc2cn[nH]c2-c2ccc(OC)cc2O)cc1 9.65% [at 17.1 µM, percent relative to cAMP agonist control]
O=C(CSc1ccc2ccccc2c1)Nc1ccc(S(=O)(=O)Nc2nccs2)cc1 0.22% [at 17.1 µM, percent relative to cAMP agonist control]
O=C(Nc1cccc(Cl)c1)Nc1ccccc1NS(=O)(=O)c1cccs1 0% [at 17.1 µM, percent relative to cAMP agonist control]
